Assay outcomes (PubChem BioAssay)
HCMV inh = inhibitors of human cytomegalovirus; AID 1259415; activity change, negative = inhibition, % at 57.5 µM; hit rate 4.5% among 410,000; HFF cells, HCMV-luciferase reporter, 72 h; active compounds read low; in the data active = activity change below about -60%; inconclusive = no clear call, values can overlap the other calls; inactive = above about -39%
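Screen run at 2 compound doses on HFFs infected with reporter HCMV, MOI 1 PFU/cell. Luciferase activity from cell lysates at 72 h post infection gave inhibition relative to buffer-only and Salinomycin wells.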
LASV entry inh = inhibitors of Lassa virus binding or cell entry; Lassa virus pseudotype entry inhibition, cell reporter; Potency, µM (doses to about 37.9 µM), actives largely listed as inhibitors; hit rate 1.2% among 300,000; calls by dose curve; tested in HEK293 cells; also: nearly all actives have a fitted effect of over 50% in size
FMDV inh = blocks foot and mouth disease virus | Potency, µM (doses to about 57.9 µM), hits mostly inhibitors | hit rate 1.2% among 410,000 | FMDV antiviral cell-based qHTS; calls by dose curve; tested in HEK293T cells; also: read-out not given here; nearly all actives have a fitted effect of over 45% in size
HCV inh = blocks hepatitis C virus; Huh7.5.1 HCVcc-Cre infection, luciferase reporter, 44 h; Potency, µM (doses to about 41.8 µM), actives largely listed as inhibitors; hit rate 3.4% among 340,000; active = well fitted inhibition curve with a large enough effect; inconclusive = small, poorly fitted or top-dose-only effect, or another doubt; inactive = no such curve, though single readings can be large or run the other way
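Luciferase read-out (15 sec integration) after a 15 min room-temperature substrate step quantifies HCVcc-Cre infection. Cells, 1,000 per well, had compound added 4 h post-plating, then virus at ~0.5 moi, and were cultured 44 h.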
MARV entry inh = inhibitors of Marburg virus binding or cell entry; Marburg virus pseudotyped entry inhibition, cell reporter; Potency, µM (top dose mostly 37.8 µM), usual class: inhibitors; hit rate 1.8% among 300,000; AID 540276; calls by dose curve; tested in HEK293 cells
A number is an active result; n = inactive; u = inconclusive; x = not tested or not shown. In the library only some 7.9% were active in any assay of this set; here they are far more common.

SMILES	HCMV inh	LASV entry inh	FMDV inh	HCV inh	MARV entry inh
COc1cc2c(-c3ccc4cc[nH]c4c3)c(-c3ccsc3)oc(=O)c2cc1OC	u	x	n	u	x
CC(C)OCCCNC(=O)CCCn1c(SCC(=O)c2ccc(Br)cc2)nc2c(sc3ccccc32)c1=O	n	n	n	x	n
COc1ccccc1NC(=O)N1CCN(c2cc(-c3ccccc3)nc3ncnn23)CC1	-95	n	32µM	10µM	u
COCc1cccc(-c2cccc3c2COCC(=O)N3Cc2ccccc2)c1	n	x	x	x	x
CCN(C(=O)C1CCN(S(=O)(=O)c2c(C)noc2/C=C/c2ccc(C)cc2)CC1)c1cccc(C)c1	n	n	n	x	x
Cc1cc(Cl)ccc1OCC(=O)NCC1Cc2cc(-c3cnccn3)ccc2O1 (stereo not drawn)	x	x	n	x	x
COc1ccc(-n2c(C)cc(/C=C3\C(=O)NN(c4ccccc4)C3=O)c2C)cc1	n	n	n	n	n
Cc1ccc(NS(=O)(=O)c2ccc3c(c2)oc(=O)n3C)cc1C	-101	n	n	u	n
Cc1cc(N2CCCC2)nc2ccc(NC(=S)NCCCN3CCC(C)CC3)cc12	-88	u	n	10µM	u
COC(=O)C[C@H]1SC(=O)NC1=O	x	x	x	x	n
Nc1nn(S(=O)(=O)c2cccc3nsnc23)cc1-c1ccc(Br)cc1	n	n	n	10µM	u
O=C(Nc1cccc(C(F)(F)F)c1)c1cc(-c2ccc(Cl)s2)nc2ccccc12	n	n	u	x	n
Cc1ccccc1NC(=O)Nc1cc(-c2ccccc2)nn1C	n	u	n	n	u
CCCCCCn1ccc(=N)cc1	-79.7	u	n	0.794µM	12.6µM
COc1ccc(/C=C/C(=O)c2ccc(OC)cc2OC)c(OC)c1	-76.5	x	n	u	x
CN1CCCC1CN1CCCC1 (stereo not drawn)	x	x	n	x	x
O=[N+]([O-])c1ccc(O)c(NC(=S)Nc2ccccc2)c1	-89	n	n	n	n
O=C(NCCc1ccccc1)Nc1ccc(Cl)cc1	n	n	n	n	u
C=CCc1cc(C)ccc1OCCn1ccnc1	n	n	n	n	n
Cc1ccccc1-n1c(/C=C/c2ccccc2F)nc2ccccc2c1=O	-84.7	n	u	x	x
Cc1cc(S(=O)(=O)NCCc2ccccc2)c(C)s1	-97.5	n	n	u	n
Cc1ccc2nc3sc(C(=O)N4CCCc5ccccc54)c(N)c3cc2c1	-90	u	n	u	u
C/C(N)=C(/C#N)C(=O)CSc1nc2cc(Cl)ccc2c(=O)n1-c1ccc(C)cc1	u	n	n	7.08µM	n
Cc1nn(CC(=O)Nc2ccc3c(c2)nc(CCN2CCCCC2)n3C)c(=O)c2ccccc12	-63	n	n	u	u
CCn1c(CN2CCCCC2)nc2cc(NC(=O)COc3ccc([N+](=O)[O-])cc3)ccc21	n	n	u	x	n
SMILES	HCMV inh	LASV entry inh	FMDV inh	HCV inh	MARV entry inh
O=C(NCc1cccs1)c1ccc(CS(=O)(=O)c2ccc(Cl)cc2)o1	n	12µM	n	n	n
COc1ccc(NCC(=O)N/N=C/c2c(C)nn(Cc3ccccc3)c2Cl)cc1	n	7.9µM	n	n	u
COc1ccc(CCNC(=O)C(C)n2nc(C)c3c(C)n(-c4ccc(C)cc4)nc3c2=O)c(OC)c1 (stereo not drawn)	-98	u	u	3.2µM	u
Cn1nc(-c2ccc(C(=O)Nc3ccc(OC(F)(F)F)cc3)cc2)c2ccccc2c1=O	n	n	14µM	x	x
Cc1[nH]c2ccccc2c1C(c1ccccn1)N1CCCC1 (stereo not drawn)	n	n	n	n	n
Cc1ccc(Cl)cc1NC(=O)CN(C)S(=O)(=O)c1ccc2c(c1)n(C)c(=O)c(=O)n2C	n	n	n	x	n
CCOc1ccc(C(c2c(O)cc(C)n(CCOC)c2=O)N2CCN(c3ccccc3F)CC2)cc1 (stereo not drawn)	n	n	n	x	x
CC(=O)Nc1cccc(Oc2ncnc3scc(-c4ccc(C(C)C)cc4)c23)c1	u	2.51µM	n	u	2.82µM
CN(C)S(=O)(=O)c1cccc(NC(=O)Cc2ccc(Cl)cc2)c1	u	13µM	u	n	n
Cc1cccc(OCC(=O)OCc2cc(=O)n3nc(C4CC4)sc3n2)c1	n	n	n	x	x
O=S(=O)(c1ccccc1)N1CCN=C1SCc1ccc(Cl)cc1	n	x	n	n	x
OC(CNc1ccnc2cc(Cl)ccc12)CNC1CCCCC1 (stereo not drawn)	-77.7	u	n	u	u
COC(=O)c1scc(-c2ccc(C)cc2)c1S(=O)(=O)N1CCN(c2ccc(OC)cc2)CC1	n	n	n	x	x
